We go through 58 molecules from PubChem BioAssay AID463173 (ICCB-Longwood Screening Facility, Harvard Medical School, 2010).

Screen size: about 52,000 compounds; about 1,700 (3.3%) were called active. The sample holds actives, similar compounds and a random draw of the others, so the mix is not that of the screen. A number with no mark means an inactive call. Cut-off read from the data, not from the text of the source: active = survival mostly below about 52% (no sharp cut-off); inactive = mostly above about 56%.

The assay has as its system Wild type. In words: growth inhibition of S. aureus wild type versus tarO mutant, primary screen, teichoic acid synthesis inhibitors, RN4220, OD600 (AID 463173). To be noted: S. aureus RN4220 wild type/DeltatarO growth, OD600, 18 h, stronger effect = lower value, screened at 18.75 µg/mL (by protocol).
For `CCOc1ccccc1NC(=O)CC(c1ccc(F)cc1)N1Cc2ccccc2C1=O` (stereo not drawn), the survival was 80%.

`Cc1ccc(Sc2ccc(N3CCCC(C(=O)Nc4ccc(F)cc4)C3)nn2)cc1` (stereo not drawn): the survival was 60%.

As to `CCC(Oc1ccccc1-c1nnc(-c2ccccc2)o1)C(=O)Nc1ccc(C(C)=O)cc1` (stereo not drawn), the survival was 118%.

Consider `O=C(Nc1ccc2nc(-c3ccccc3)[nH]c2c1)c1ccco1`, for which the survival is 1% (active).

As to `CC(C)CCOc1ccc(Cn2c(=O)sc3ccccc32)cc1`, the survival was -3% (active).

`O=C(Cn1c(=O)nc(-c2ccccc2)c2ccccc21)NCCCc1ccccc1`: the survival was 60%.

With `CCOc1cc(CNc2ccc(O)cc2)cc(Cl)c1OCc1ccccc1`, the survival was -5% (active).

On to `CCC(Sc1nncn2c1cc1occc12)C(=O)Nc1ccc(C)c(Cl)c1` (stereo not drawn), for which the survival is 44%.

On to `CSc1ccc(/C=C(\C#N)C(=O)NC2CCCCC2)cc1`, for which the survival was 95%.

On to `CCOC(=O)c1c(NC(=O)COc2ccc(F)cc2)sc2c1CCC(C)C2` (stereo not drawn), for which the survival was 69%.

Regarding `COc1ccc(CNC(=O)C2CCCCN2S(=O)(=O)c2ccc(F)cc2)cc1` (stereo not drawn), the survival is 87%.

Take `COc1ccc(OCC(=O)N2CCN(C(=O)c3ccc(OC)c(OC)c3)CC2)cc1`: the survival was 134%.

For the molecule `CCOCCc1nn2c(=O)cc(COC(=O)c3ccc(NC(=O)c4ccc(F)cc4)cc3)nc2s1`, the survival is 0% (active).

In the case of `CC(C)(C)n1cnc2cc(NCc3ccccc3Cl)ccc21`, the survival is 8% (active).

Turning to `CCc1ccc2ncc3c(-c4ccc(C)cc4)nn(CC(=O)Nc4ccc(C)cc4)c3c2c1`, the survival was 47%.

Turning to `NC(=O)CSc1nnc(C2CC2)n1Cc1ccccc1`, the survival is 93%.

On to `CCc1c(CN2CCN(c3cccc(C)c3)C(C)C2)csc1C` (stereo not drawn), for which the survival is 94%.

For `CCCCCCC1CC=C(C(=O)O)CC1` (stereo not drawn), the survival is 110%.

Regarding `Cc1ccc(C)c(Cn2c(=O)n(Cc3ccc4c(c3)OCO4)c(=O)c3oc4ccccc4c32)c1`, the survival is 89%.

Consider `COc1ccccc1-c1ncnn1-c1sc2c(c1C#N)CCCCC2`, for which the survival was 1% (active).

Turning to `CC1=C(c2ccc(C)c(C)c2)S(=O)(=O)N=C1N1CCC(C(=O)NCCc2ccc(Cl)cc2)CC1`, the survival is 132%.

For `Cc1cccc(OCC(=O)N(Cc2ccccc2)c2ccccn2)c1`, the survival was 87%.

Turning to `CCOC(=O)c1c(NC(=O)COc2cc(C)ccc2C(C)C)sc(C)c1C`, the survival is 67%.

Consider `CCOc1ccc(CCNC(=O)c2cc3cc4cc(OC)ccc4nc3s2)cc1OCC`, for which the survival was 117%.

Turning to `Cc1ccccc1CSc1cn(CCNC(=O)c2cccs2)c2ccccc12`, the survival was 79%.

For the molecule `COc1ccc(CNC(=O)c2ccc3nc(CCc4ccccc4)oc3c2)cc1OC`, the survival was 71%.

For the molecule `CCN(Cc1ccccc1)C(=O)c1cc2c(s1)-c1c(C)cccc1OC2`, the survival is 71%.

Consider `Clc1ccc(CCNC(c2ccc(Cl)cc2)c2nnc(-c3ccccc3)o2)cc1` (stereo not drawn), for which the survival was 86%.

Take `Cc1ccc(C)c(N2CCN(C(=O)C3CCN(Cc4nc(-c5cccc(Cl)c5)oc4C)CC3)CC2)c1`: the survival is 3% (active).

`O=C(Nc1cc(F)ccc1F)c1ccc(CN2CC(=O)N3CCCCC3C2=O)cc1` (stereo not drawn): the survival is 76%.

Regarding `CCc1ccc2occ(CC(=O)Nc3c(C(=O)c4ccccc4)oc4ccccc34)c2c1`, the survival was 104%.

On to `CCOC(=O)c1cnc2c(C)cccc2c1Nc1ccc(OC(C)C)cc1`, for which the survival was 3% (active).

`CCOC(=O)c1cnc2ccc(Cl)cc2c1Nc1ccc(OCC)cc1`: the survival is -3% (active).

On to `O=C(Nc1ccccc1C(F)(F)F)C1(S(=O)(=O)c2ccc(Cl)cc2)CC1`, for which the survival is 94%.

For `O=C(CSc1nc(-c2ccc(F)cc2)[nH]c1-c1ccccc1)Nc1ccccc1`, the survival is 70%.

For `O=C(CN1C(=O)CSC1=O)NC1CCCCC1`, the survival is 104%.

In the case of `Cc1ccccc1OCCn1c(CCNC(=O)C2CCCCC2)nc2ccccc21`, the survival was 90%.

On to `CN1CCN(CC(=O)Nc2ccc(C(=O)NCC3CCCO3)cc2)CC1` (stereo not drawn), for which the survival was 108%.

With `COc1ccc2c(c1)c1c(c(=O)n(-c3cccc(C)c3)c(=O)n1CC(=O)N1CCCC1)n2C`, the survival was 82%.

Turning to `O=C(Cn1c(=O)n(-c2ccccc2)c(=O)c2sc3ccccc3c21)NC1CCCC1`, the survival is 138%.

With `Cc1ccccc1CN1c2ccccc2-c2nc(SCC(=O)NCc3ccccc3)ncc2S1(=O)=O`, the survival is -3% (active).

With `Cc1ccc(Nc2nc3nonc3nc2Nc2cccc(C(F)(F)F)c2)cc1Cl`, the survival was 0% (active).

As to `CCCCNC(=O)C1CCN(S(=O)(=O)CCC)CC1`, the survival was 83%.

With `Cc1ccc(Cl)cc1-n1c(SCC(=O)NCc2ccccc2)nc2n[nH]c(C)c2c1=N`, the survival is 72%.

`COC(=O)c1ccccc1NC(=O)COC(=O)c1ccco1`: the survival is 108%.

For the molecule `Cc1nn(C)c2c1c(-c1ccccc1)cc(=O)n2Cc1ccccc1F`, the survival is 120%.

Turning to `CCCSCCCNC(=O)C1CCCN(C(=O)c2cnn(-c3ccccc3)c2-n2cccc2)C1` (stereo not drawn), the survival is 107%.

Regarding `COc1cc(C2CC(=O)N(Cc3ccc(F)cc3)c3ccccc3S2)cc(OC)c1OC` (stereo not drawn), the survival was 72%.

In the case of `Cc1ccc2sc(N3CCN(C(=O)CCS(=O)(=O)c4ccc(Cl)cc4)CC3)nc2c1C`, the survival is 75%.

For the molecule `CCCCCn1c(NCc2ccc(OC)cc2)nc2ccccc21`, the survival is -2% (active).

Consider `Cc1cccc(C)c1Nc1c(-c2ccccn2)nc2c(C)cccn12`, for which the survival was 77%.

As to `Cc1cccc(-c2noc(-c3cccnc3NCc3ccccc3Cl)n2)c1`, the survival was 79%.

Consider `COCCCNC(=O)CN1C(=O)COc2ccc(S(=O)(=O)N3CCCCCC3)cc21`, for which the survival was 77%.

In the case of `CCN(CCCNC(=O)c1cc2c(Cl)nc3ccccc3c2s1)Cc1ccccc1`, the survival was 96%.

With `O=C(Nc1ccc(F)cc1)[C@H](Cc1ccccc1)N1Cc2ccccc2C1=O`, the survival was 91%.

In the case of `CC(NC(=O)C(=O)Nc1c2c(nn1-c1ccccc1)CSC2)c1ccccc1` (stereo not drawn), the survival is 55%.

Consider `COc1ccc(Nc2c(-c3ccco3)nc3cccc(C)n23)cc1`, for which the survival was 97%.

As for `O=S(=O)(Nc1ccc(-c2ccc(N3CCCC3)nn2)cc1)c1ccc(OC(F)(F)F)cc1`, the survival is -6% (active).
